The list is not random: actives were taken first. Their share in the collection is about 1.2%.
RGS7-Gao – RGS7-Galphao binding modulators, primary screen, biochemical, multiplexed bead flow cytometry | Guanine nucleotide-binding protein G(o) subunit alpha (Homo sapiens), P09471 | actives lie on both sides | binding response (% of control), % at 10 µM | 220,000 compounds, 0.35% hits | AID 1439, 2008; in the data active means binding response below about 49% or above about 150%; inconclusive means no clear call, values can overlap the other calls; inactive means in between;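 further: fluorescent Galphao held in activated GDP-AlF4 state binding bead-coupled RGS7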
Target sequence (P09471 whole entry, looked up): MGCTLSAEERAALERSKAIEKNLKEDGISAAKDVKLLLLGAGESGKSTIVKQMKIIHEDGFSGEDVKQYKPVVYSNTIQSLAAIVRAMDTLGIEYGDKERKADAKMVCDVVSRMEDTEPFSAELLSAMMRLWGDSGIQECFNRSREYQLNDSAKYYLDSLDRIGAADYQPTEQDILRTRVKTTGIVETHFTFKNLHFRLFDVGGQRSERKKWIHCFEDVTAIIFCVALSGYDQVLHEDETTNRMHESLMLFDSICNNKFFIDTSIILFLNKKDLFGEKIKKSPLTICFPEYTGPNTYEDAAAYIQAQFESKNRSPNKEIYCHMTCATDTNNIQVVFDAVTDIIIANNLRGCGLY
Avidin fluor – green autofluorescence of compounds with avidin beads – biophysical, 488/530 nm, flow cytometry, artefact control, profiling panel. compound fluorescence 488/530 nm; stronger effect = higher value. fluorescence (KMESF) at 10 µM. 220,000 compounds, 0.38% hits; in the data active means fluorescence above about 47
RGS8-Gao reg – RGS8-Galphao binding modulators, primary screen, biochemical, multiplexed bead flow cytometry | actives lie on both sides | response (percent of control binding), % at 10 µM | Guanine nucleotide-binding protein G(o) subunit alpha (Homo sapiens), P09471 | AID 1423, 2008 | 220,000 compounds, 0.34% hits; in the data active means response below about 60% or above about 140%; inactive means in between;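 further: Galphao activated as the GDP aluminium fluoride complex binding bead-coupled RGS8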
RGS16-Gao HTS – modulators of RGS16 binding to Galphao, primary screen, biochemical, human proteins, multiplexed bead flow cytometry. binding response (% of control), % at 10 µM. bead-based flow cytometry RGS16-Galphao binding, fluorescence; actives lie on both sides. 220,000 compounds, 0.38% hits. Regulator of G-protein signaling 16 (Homo sapiens) + Guanine nucleotide-binding protein …;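 further: Galphao activated by GDP with aluminum fluoride before binding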
Target sequence (O15492 whole entry, looked up): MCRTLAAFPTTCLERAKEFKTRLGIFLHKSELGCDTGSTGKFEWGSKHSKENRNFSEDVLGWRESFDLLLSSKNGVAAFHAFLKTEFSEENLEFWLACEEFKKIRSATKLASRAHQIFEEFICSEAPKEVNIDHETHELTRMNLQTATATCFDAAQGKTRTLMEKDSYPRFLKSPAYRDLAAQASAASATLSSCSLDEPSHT
Target sequence (P09471 whole entry, looked up): as the sequence (P09471 whole entry, looked up) above
RGS4-Gao reg – modulators of RGS4 binding to Galphao, primary screen, biochemical, multiplexed bead flow cytometry; 220,000 compounds, 0.33% hits; actives lie on both sides; AID 1415, 2008; Guanine nucleotide-binding protein G(o) subunit alpha (Homo sapiens), P09471; binding response (% of control), % at 10 µM; in the data active means binding response below about 49% or above about 150%; inactive means in between;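 further: fluorescent Galphao activated with aluminum fluoride binding bead-coupled RGS4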
GSH fluor – compound fluorescence on glutathione beads, profiling panel, artefact control, biophysical, 488/530 nm, flow cytometry; GSH beads flow cytometry, compound fluorescence 488/530 nm; stronger effect = higher value; fluorescence (KMESF) at 10 µM; 190,000 compounds, 0.25% hits; AID 1776, 2009; in the data active means fluorescence above about 89;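 further: glutathione beads carrying GST-tagged Bcl family fusion proteins plus one bare bead set; values are compound well signal with DMSO vehicle wells as background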
RGS-Gao – modulators of RGS–Galpha-o binding, primary screen, biochemical, multiplexed beads, flow cytometry, RGS4/7/8/16/19. 1,600 compounds, 99% hits. RGS4–Galpha-o binding response, % at 10 µM. multiplexed bead flow cytometry. shares compounds with RGS16-Gao HTS;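 further: fluorescently labeled Galpha-o bound to GDP with aluminium fluoride binding biotinylated RGS beads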
Avidin counter – disruption of biotin probe capture by avidin, counter-screen for RGS protein interaction modulators, biochemical, flow cytometry, bead-based. AID 1783, 2009. 1,700 tested, under 10 active. inhibition, % at 10 µM. streptavidin beads, fluorescein-biotin binding. shares compounds with RGS16-Gao HTS;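 active means inhibition above 50%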;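 further: median green fluorescence of gated singlet beads compared with DMSO control wells; 0% = DMSO wells and 100% = complete loss of bead fluorescence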
RGS8-Gao confirm – RGS8-Galphao binding modulators, confirmation, biochemical, multiplexed bead flow cytometry, single concentration; shares compounds with RGS16-Gao HTS; bead-based flow cytometry RGS8-Galphao binding, fluorescence; actives lie on both sides; binding response (% of control), % at 10 µM; 1,700 compounds, 3% hits; in the data active means binding response below about 72% or above about 130%; inactive means in between;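 further: Galphao activated as GDP AlF4 complex before binding bead RGS8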
RGS7-Gao single – RGS7-Galphao binding modulators, confirmation, biochemical, multiplexed bead flow cytometry, single concentration; bead-based flow cytometry RGS7-Galphao binding; actives lie on both sides; AID 1837, 2009; 1,700 compounds, 7.8% hits; shares compounds with RGS16-Gao HTS; response (percent of control binding), % at 10 µM; in the data active means response below about 75% or above about 130%; inactive means in between;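 further: fluorescent Galphao activated with GDP and aluminum fluoride binding bead-coupled RGS7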
RGS16-Gao conf – modulators of RGS16-Galphao protein binding, confirmation, biochemical, single concentration, multiplexed bead flow cytometry. shares compounds with RGS16-Gao HTS. bead-based flow cytometry; actives lie on both sides. response (% of control binding), % at 10 µM. 1,700 compounds, 4% hits; in the data active means response below about 74% or above about 130%; inactive means in between;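 further: Galphao activated as the GDP aluminium fluoride complex binding bead-coupled RGS16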
RGS4-Gao single – modulators of RGS4-Galphao protein binding, confirmation, biochemical, single concentration, multiplexed bead flow cytometry. actives lie on both sides. 1,700 compounds, 4% hits. binding response (% of control), % at 10 µM. shares compounds with RGS16-Gao HTS; in the data active means binding response below about 74% or above about 130%; inactive means in between
RGS19-Gao single – regulators of RGS19-Galphao binding, confirmation, biochemical, single point, multiplexed bead flow cytometry | shares compounds with RGS16-Gao HTS | bead-based flow cytometry RGS19-Galphao binding; actives lie on both sides | response (percent of control binding), % at 10 µM | 1,700 compounds, 5% hits | AID 1841, 2009; in the data active means response below about 50% or above about 160%; inactive means in between;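 further: 100% = no compound control and 0% = blank background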
* marks the source's active call; other numbers are inactive results; [ ] = dose if it differs, or a comment. Unless noted, how the calls were made is not given here.

Screening Cc1cc(C(C)(C)C)nc2[nH]n(-c3ccccc3)c(=O)c12 returned RGS7-Gao 103, Avidin fluor 15, RGS8-Gao reg 102, RGS16-Gao HTS 107, RGS4-Gao reg 101 and GSH fluor 35.
N#C/C(=C\N1CCOCC1)C(N)=O was read as RGS7-Gao inconclusive, Avidin fluor 7, RGS8-Gao reg 100, RGS16-Gao HTS 102 and RGS4-Gao reg 98.
For O=C(c1ccncc1)N1N=C(C2CCCCC2)CC1(O)C(F)(F)F (configuration not stated) the results were RGS7-Gao 51, Avidin fluor 2, RGS8-Gao reg 61, RGS16-Gao HTS 15, RGS4-Gao reg 47*, GSH fluor 11, Avidin counter 4, RGS8-Gao confirm 96, RGS7-Gao single 72*, RGS16-Gao conf 89, RGS4-Gao single 83 and RGS19-Gao single 78.
C/C(=N/NC(=O)CCC(=O)Nc1cccc(Cl)c1)c1ccc(C)cc1 was read as RGS7-Gao 98, Avidin fluor 3, RGS8-Gao reg 85, RGS16-Gao HTS 63, RGS4-Gao reg 94 and GSH fluor 12.
`CCOC(=O)c1c(C)n(C)c2ccc(O)c(CN3CCN(C)CC3)c12` gave RGS7-Gao 121, Avidin fluor 3, RGS8-Gao reg 150*[activator], RGS16-Gao HTS 345, RGS4-Gao reg 131, GSH fluor 47, RGS-Gao 131*, Avidin counter 3, RGS8-Gao confirm 94, RGS7-Gao single 102, RGS16-Gao conf 96, RGS4-Gao single 98 and RGS19-Gao single 95.
CC1=NN(C(=S)Nc2ccccc2)C(C)(C)C1 was read as RGS7-Gao 103, Avidin fluor 14, RGS8-Gao reg 103, RGS16-Gao HTS 101, RGS4-Gao reg 101 and GSH fluor 11.
`CC(=O)O/N=C1\C(=O)N(Cc2ccc(C)cc2)c2ccccc21` gave RGS7-Gao 71, Avidin fluor 10, RGS8-Gao reg 58*, RGS16-Gao HTS 18, RGS4-Gao reg 76, GSH fluor 15 and RGS-Gao 76*.
For O=C(COc1ccc(S(=O)(=O)Nc2ccccc2)cc1)N1CCOCC1 the results were RGS7-Gao 93, Avidin fluor 11, RGS8-Gao reg 94, RGS16-Gao HTS 86, RGS4-Gao reg 94 and GSH fluor 45.
Screening CCc1ccc(NC(=O)Nc2cccs2)cc1 returned RGS7-Gao -11*, Avidin fluor -3, RGS8-Gao reg 5.8*, RGS16-Gao HTS -20*, RGS4-Gao reg -32*, GSH fluor 10, Avidin counter 1, RGS8-Gao confirm 105, RGS7-Gao single 98, RGS16-Gao conf 106, RGS4-Gao single 103 and RGS19-Gao single 96.
`NC(=O)NC(=O)COC(=O)c1cccc(S(=O)(=O)N2CCCCCC2)c1` gave RGS7-Gao inconclusive, Avidin fluor 13, RGS8-Gao reg 96, RGS16-Gao HTS 95 and RGS4-Gao reg 98.
CCOC(=O)C1=C(C)NC(C)=C(C(=O)OCCNC(=O)c2cccnc2)C1c1cccc([N+](=O)[O-])c1 (configuration not stated) was read as RGS7-Gao 111, Avidin fluor 3, RGS8-Gao reg 124, RGS16-Gao HTS 213*[activator], RGS4-Gao reg 108, GSH fluor 6, RGS-Gao 108*, Avidin counter -2, RGS8-Gao confirm 85, RGS7-Gao single 70*, RGS16-Gao conf 78, RGS4-Gao single 81 and RGS19-Gao single 104.
For N#C/C(=C/c1ccc(N2CCCCC2)o1)C(=O)Nc1ccc2ccccc2c1 the results were RGS7-Gao 192*[activator], Avidin fluor 111*, RGS8-Gao reg 91, RGS16-Gao HTS 164, RGS4-Gao reg 177*[activator], GSH fluor 82, Avidin counter 2, RGS8-Gao confirm 103, RGS7-Gao single 175*[activator], RGS16-Gao conf 138*[activator], RGS4-Gao single 148*[activator] and RGS19-Gao single 220*[activator].
For CC(C)(C)c1ccc(-c2noc(-c3ccno3)n2)cc1 the results were RGS7-Gao inconclusive, Avidin fluor 4, RGS8-Gao reg 99, RGS16-Gao HTS 98 and RGS4-Gao reg 98.
